Compounds with a hit are over-represented: about 14% of the library has one in this group of screens.
HADH2 inhib = qHTS Assay for Inhibitors of HADH2 (Hydroxyacyl-Coenzyme A Dehydrogenase, Type II); 3-hydroxyacyl-CoA dehydrogenase type-2 (Homo sapiens), Q99714; recombinant HADH2, NADH fluorescence, beta-hydroxybutyryl-CoA; Potency, µM (titrated, usually from 57.1 µM), for the others: at the highest dose activity change, negative = inhibition, hits mostly inhibitors; 73,000 tested, 3.4% active; AID 886, 2007; further: potency means the concentration at half of the fitted maximal effect; on the % scale 0 is the no-effect control and ±100 the full control effect; nearly all actives have a fitted effect of over 60% in size
Target sequence (Q99714 whole entry, looked up, one chain of several): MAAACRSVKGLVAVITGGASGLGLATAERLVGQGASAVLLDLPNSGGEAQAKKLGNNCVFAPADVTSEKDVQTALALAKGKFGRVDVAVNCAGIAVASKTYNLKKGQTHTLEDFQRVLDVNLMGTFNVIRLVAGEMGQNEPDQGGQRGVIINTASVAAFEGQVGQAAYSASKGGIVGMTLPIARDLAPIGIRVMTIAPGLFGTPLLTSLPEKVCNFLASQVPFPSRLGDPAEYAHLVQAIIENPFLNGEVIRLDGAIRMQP
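20 nM HADH2 + cpd, 15 min RT; add 1 mM NAD+/90 uM beta-hydroxybutyryl-CoA; kinetic fluorescence 360/450 nm, 4 min. Tris-HCl pH 9.0, 0.01% Tween-20.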
HSD17B inhib = qHTS Assay for Inhibitors of HSD17B4, hydroxysteroid (17-beta) dehydrogenase 4. 3-hydroxyacyl-CoA dehydrogenase type-2 (Homo sapiens), Q99714. recombinant HSD17B10, NADH fluorescence kinetic. Potency, µM (doses to about 57.1 µM), without a hit: at the highest dose activity change, negative = inhibition, hits mostly inhibitors. 75,000 tested, 7.6% active. AID 893, 2007;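 further: the protocol describes HADH2 (HSD17B10) and not the HSD17B4 of the title; potency means the concentration at half of the fitted maximal effect; on the % scale 0 is the no-effect control and ±100 the full control effect; nearly all actives have a fitted effect of over 70% in size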
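20 nM HADH2, pH 9.0 Tris/Tween; cpd preinc 15 min RT; start w/ 1 mM NAD+ + 90 uM b-hydroxybutyryl-CoA; kinetic fluor ex360/em450 q30s x 4 min; delta last-first.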
CRE-bla Fsk = Cell signaling CRE-BLA (Fsk stim); 71,000 tested, 2.5% active; CHO CRE-bla reporter (cAMP response element driving beta-lactamase), forskolin EC10, beta-lactamase ratio; Potency, µM (top dose mostly 38.2 µM), without a hit: at the highest dose activity change, negative = inhibition, usual class: activators; AID 662, 2007; active means well fitted activation curve with a large enough effect in the signal ratio, with a control signal flat, not every such curve was filed as active; inconclusive means small, poorly fitted or top-dose-only effect, or effect the other way, or a change in a side signal; the % refers to the signal ratio; further: potency means the concentration at half of the fitted maximal effect; % of control where 0% means no effect
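CRE-bla CHO cells stimulated with EC10 NKH 477 (water-soluble forskolin) and compound titrations, 3 h at 37C; beta-lactamase read with CCF4 after 2 h at room temperature. Activity from 460/530 nm emission ratio, AC50 values for positive or negative modulation.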
A350 autofl = qHTS Assay for Spectroscopic Profiling in A350 Spectral Region; Compound autofluorescence, 340/450 nm, Alexa 350 dye-equivalents; active compounds read high; max dye-equivalent concentration, M; 59,000 tested, 11% active; in the data active means max dye-equivalent concentration above about 10 nM; inconclusive means mostly about 1.1 nM to 9.6 nM
4-MU autofl = qHTS Assay for Spectroscopic Profiling in 4-MU Spectral Region; compound autofluorescence, 340/450 nm, 4-MU equivalents; active compounds read high; max dye-equivalent concentration, M; 59,000 tested, 11% active; in the data active means max dye-equivalent concentration above about 10 nM; inconclusive means mostly about 1.1 nM to 9.6 nM
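Compounds in 100 mM Tris, pH 8.0, incubated 15 min at room temperature, then fluorescence read at 340 nm excitation/450 nm emission. Signal converted to 4-MU dye-equivalent concentration using an on-plate six-point 4-MU standard curve.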
AID923 = qHTS Assay for Allosteric/Competitive Inhibitors of Caspase-1: Spectroscopic Profiling in AFC Spectral Region. Potency, µM (titrated, usually from 57.5 µM), for the others: at the top dose fluorescence increase, actives largely listed as activators. compound fluorescence, AFC spectral region (405/520 nm). 75,000 tested, 1.1% active; further: potency means the concentration at half of the fitted maximal effect; 0% is about no effect
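Titrations up to 57 uM read every 20 sec for 3 min (405/520 nm) with 50 nM caspase 1 and 5 uM Ac-WEHD-AFC, pH 7.5 HEPES buffer. Fluorescence-vs-time intercept gave baseline, scaled against on-plate AFC standard.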
CHO tox 24h = Cell Viability - CRE-beta lactamase CHO cell - 24 hr assay; shares compounds with CRE-bla Fsk; 120 tested, under 10 active; CRE-bla CHO viability, ATP luminescence, 24 h; activity, negative = viability loss, % at 46.1 µM
CHO tox 40h = Cell Viability - CRE-beta lactamase CHO cell - 40 hr assay; 120 tested, under 10 active; Potency, µM, for inactives: max response, actives largely listed as inhibitors; shares compounds with CRE-bla Fsk; CRE-bla CHO viability, ATP luminescence, 40 h
CREB luc CRC = Confirmation Concentration-Response Assay for Cell signaling CRE-BLA (Fsk stim) - HEK293 CREB Luciferase; Potency, µM (series often up to 38.3 µM), for the others: at the top dose activity, positive = activation, usual class: activators; HEK293 CRE-luc2P, NKH477 EC10 potentiation, luminescence, 4 h; AID 907, 2007; 120 tested, 80% active; shares compounds with CRE-bla Fsk
An asterisk follows results filed as active; i = inactive; u = inconclusive; x = no result given; [ ] = remark or other dose. Unless noted, the call rests on the fitted dose curve; in most records, active means well fitted curve in the direction sought with a large enough effect; inconclusive means small, poorly fitted or top-dose-only effect, or another doubt; inactive means no such curve, though single readings can be large; an effect the other way counts as inactive or inconclusive.

SMILES	HADH2 inhib	HSD17B inhib	CRE-bla Fsk	A350 autofl	4-MU autofl	AID923	CHO tox 24h	CHO tox 40h	CREB luc CRC
Cc1nc(SCc2nc3ccccc3[nH]2)c2oc3ccccc3c2n1	8%	u	0.016µM*	i	i	7%	16	2%	1µM*
S=C=Nc1cccc(NC(=S)NCCCCNC(=S)Nc2cccc(N=C=S)c2)c1	-18%	1%	x	x	x	0%	x	x	x
O=C(Nc1ccccc1O)c1cc(S(=O)(=O)N2CCOCC2)ccc1Cl	-7%	2%	1%	i	i	3%	5	-9%	16µM*
CCn1c2ccccc2c2nnc(SCc3cc(=O)n4ccsc4n3)nc21	4%	-1%	1µM*	i	i	0%	-15	u	5µM*
c1ccc2[nH]c(CSc3ncnc4c3oc3ccccc34)nc2c1	6%	32%	u	i	i	5%	-18	u	0.79µM*
CS(=O)(=O)N1CCC2(CC1)CN(c1ccc(-c3ccccc3)cc1)C2	3%	u	3%	i	i	2%	x	x	x
CCC(C)C(=O)OC1CC(C)C=C2C=CC(C)C(CCC3CC(O)CC(=O)O3)C21 (stereo unspecified)	x	-3%	x	x	x	-3%	x	x	x
CC(C)COP(=O)(c1ccc(N(C)C)cc1)C(O)c1ccncc1 (stereo unspecified)	0%	1%	12%	u	i	1%	x	x	x
c1ccc2[nH]c(CN3CCN(c4ncnc5c4oc4ccccc45)CC3)nc2c1	7%	-7%	u	i	i	0%	x	x	x
CCCCCOC(=O)c1[nH]c2c(c1C)C(=O)CC(c1ccco1)C2 (stereo unspecified)	-3%	-14%	0.079µM*	x	x	0%	-22	-27%	-16%
CN(C)c1nc(N(C)C)nc(N(C)C)n1	u	-1%	6%[17.1 µM]	i	i	1%	3	-3%	u
Nc1cccc(OCc2nc(N)nc(N)c2-c2ccc(Cl)cc2)c1	5%[11.4 µM]	5%[11.4 µM]	7%[7.6 µM]	i	i	1%[11.5 µM]	x	x	x
O=C1NC(c2ccccn2)Nc2sc3c(c21)CCC3 (stereo unspecified)	u	u	u	u	u	7%	x	x	x
